Structures are written as SMILES. Screen size: about 310,000 compounds; about 14,000 (4.5%) showed an effect of 50% or more. The effect is printed as a negative number. The full list was thinned out, with strong results kept by preference.
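Also: peak tail current of the secondary pulse compared with the same well before compound.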

For this experiment, the target named is human ether-à-go-go-related gene (hERG) potassium channel (human, UniProt Q12809). Kind of experiment: primary screen, population patch clamp on CHO cells stably expressing hERG; higher = less effect of the substance.
human ether-à-go-go-related gene (hERG) potassium channel, sequence (Q12809 whole entry, looked up): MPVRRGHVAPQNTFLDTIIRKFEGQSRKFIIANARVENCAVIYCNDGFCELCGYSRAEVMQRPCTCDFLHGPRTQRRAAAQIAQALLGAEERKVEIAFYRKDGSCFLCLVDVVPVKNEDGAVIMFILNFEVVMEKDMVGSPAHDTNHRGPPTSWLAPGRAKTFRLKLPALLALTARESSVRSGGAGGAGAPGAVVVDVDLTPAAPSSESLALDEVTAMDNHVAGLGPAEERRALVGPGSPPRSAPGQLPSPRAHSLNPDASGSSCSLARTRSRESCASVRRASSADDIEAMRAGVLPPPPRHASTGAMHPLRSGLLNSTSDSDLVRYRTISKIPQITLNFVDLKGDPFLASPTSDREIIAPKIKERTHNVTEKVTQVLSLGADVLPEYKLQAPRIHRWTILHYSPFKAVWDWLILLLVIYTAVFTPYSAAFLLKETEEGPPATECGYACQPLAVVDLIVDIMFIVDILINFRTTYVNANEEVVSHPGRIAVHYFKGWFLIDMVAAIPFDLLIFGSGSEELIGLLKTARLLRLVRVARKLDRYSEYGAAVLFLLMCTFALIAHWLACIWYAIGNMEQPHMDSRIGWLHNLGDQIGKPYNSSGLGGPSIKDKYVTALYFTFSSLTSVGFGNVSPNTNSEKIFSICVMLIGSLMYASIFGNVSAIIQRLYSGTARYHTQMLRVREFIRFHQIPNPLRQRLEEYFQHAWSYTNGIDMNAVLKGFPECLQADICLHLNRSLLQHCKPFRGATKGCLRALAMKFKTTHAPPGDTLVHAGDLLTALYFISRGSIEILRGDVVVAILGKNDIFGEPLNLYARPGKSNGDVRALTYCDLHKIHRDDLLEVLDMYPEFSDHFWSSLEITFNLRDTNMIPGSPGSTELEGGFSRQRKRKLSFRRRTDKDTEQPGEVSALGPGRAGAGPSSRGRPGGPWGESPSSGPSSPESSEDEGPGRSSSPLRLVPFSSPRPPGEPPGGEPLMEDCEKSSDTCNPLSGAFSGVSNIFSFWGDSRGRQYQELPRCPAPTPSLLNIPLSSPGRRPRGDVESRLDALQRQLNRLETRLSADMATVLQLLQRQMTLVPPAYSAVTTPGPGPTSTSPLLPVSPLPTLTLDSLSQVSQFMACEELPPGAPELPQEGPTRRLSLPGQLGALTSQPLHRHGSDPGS
With `Cc1cc(C)nc(Nc2nc(C)c3cc4c(cc3n2)OCO4)n1`, the “hERG current change (%, negative = inhibition) at 10uM” value was found to be -3.78%.

Turning to `Brc1ccc2ncnc(NCc3cccnc3)c2c1`, the “hERG current change (%, negative = inhibition) at 10uM” value was -60.2%. The same measure for `COc1ccc(/C=N/Nc2ccc(C(F)(F)F)cc2[N+](=O)[O-])cc1`: 5.35%; for `COc1cc(C(C)=O)ccc1OCC(O)CNCC1(N2CCCCC2)CCCCC1.O=C(O)C(=O)O` (stereo not drawn): -42.1%. The same measure for `CN1CCN(c2ccccc2NC(=O)c2cc(Br)ccc2Cl)CC1`: -76.4%; for `COc1ccc(NC(=O)CCN2CCN(S(=O)(=O)c3ccc(Cl)cc3)CC2)cc1`: -27.1%; for `O=C(/C=C/c1ccco1)Nc1ccc2nc3n(c(=O)c2c1)CCCC3`: -8.17%. Next, `COCCCNCCOCCOc1ccc(Cl)cc1C(C)(C)C.O=C(O)C(=O)O`: -50.6%.

For the compound `CCOC(=O)C1(Cc2ccccc2C)CCCN(C(=O)CCc2c(C)noc2C)C1` (stereo not drawn), the “hERG current change (%, negative = inhibition) at 10uM” value is on record as -29.3%. Consider `O=C(NCCCn1ccnc1)c1cc2nc(-c3ccc(Br)cc3)cc(C(F)(F)F)n2n1`, for which the “hERG current change (%, negative = inhibition) at 10uM” value was -62.8%. Next, `O=C(NCc1ccco1)C1CC(=O)N(c2ccc(Cl)cc2)C1` (stereo not drawn): -6.16%; `CSc1ccc(/C=N/NC(=O)CN2CCN(Cc3ccc(Cl)cc3)CC2)cc1`: -35.1%. Next, `O=C(c1cc(F)ccc1F)C1CCCN(CCCc2ccccc2)C1` (stereo not drawn): -73.2%; `Cn1c(N2CCN(C(=O)Nc3ccc(F)cc3)CC2)nc2ccccc21`: -55.8%.

Consider `CC(C)c1cc(-c2n[nH]c(=S)n2Cc2ccccc2)cs1`, for which the “hERG current change (%, negative = inhibition) at 10uM” value is on record as 17.8%. The same measure for `Clc1ccc2c(c1)C(C1=NCCN1)c1ccccc1CS2.O=C(O)/C=C\C(=O)O` (stereo not drawn): -8.02%; for `Cn1nnc2cc(C(=O)Nc3ccc(Cl)cc3)ccc21`: -3.78%; for `C=CCc1ccc(OCC(O)CN2CCN(c3ccccc3OC)CC2)c(OC)c1.Cl` (stereo not drawn): -16.2%.

For the compound `CCOCCCn1c(SCC(=O)N(C)C2CCS(=O)(=O)C2)nc2ccccc2c1=O` (stereo not drawn), the “hERG current change (%, negative = inhibition) at 10uM” value was found to be -37.5%. Next, `CC(C)OCCCNc1ncnc2c1[nH]c1ccc(F)cc12`: -2.39%; `COC(=O)C(C)N(c1ccc(C)cc1)S(=O)(=O)c1c(C)[nH]c(=O)[nH]c1=O` (stereo not drawn): 1.72%. Turning to `Cc1cc(C)cc(NC(=O)C2CCC(CNC(=O)[C@@H]3Cc4ccccc4CN3)CC2)c1` (stereo partly drawn), the “hERG current change (%, negative = inhibition) at 10uM” value was 0.322%. Next, `CCCCCCC(=O)Nc1c2c(nc3ccccc13)N(C)CC2`: -68%. As to `CC(=O)O[C@H]1CC[C@@]2(C)C(CCC3C2CC[C@]2(C)OC(=O)CCC32)C1` (stereo partly drawn), the “hERG current change (%, negative = inhibition) at 10uM” value came out at -10.7%. Regarding `COc1ccc(CCNCc2cc3ccc(C)cc3[nH]c2=O)cc1OC`, the “hERG current change (%, negative = inhibition) at 10uM” value is recorded as -73.6%. Next, `Cc1ccccc1C(=O)Nc1ccnn1C1CCN(Cc2ccccn2)CC1`: -33.9%. Next, `Cl.c1ccc2c(c1)N1CCN=C1N2CCN1CCCCC1`: -15.3%; `C[n+]1cc(-c2ccccc2)n2c1CCCCC2.[I-]`: 4.03%. Next, `Cc1cc(N2CCOCC2)n2cc(-c3ccccc3)nc2n1`: -50.1%.

Consider `C[C@@]12CCC=C[C@H]1[C@H](c1ccoc1)N(Cc1ccccc1)C2=O`, for which the “hERG current change (%, negative = inhibition) at 10uM” value stood at -8.15%. Next, `Cn1ncnc1SCc1cn2cccnc2n1`: 14.2%; `CC(=O)c1ccc(NC(=O)N2CCN(c3ccc(C)cc3)C(C)C2)cc1` (stereo not drawn): -19.6%. The same measure for `CN(C)C(=O)C(Sc1ccc(S(=O)(=O)N2CCCC2)cn1)c1ccccc1` (stereo not drawn): -13.4%; for `CSCC(C)N1CCC(n2nccc2NC(=O)c2ccccc2C)CC1` (stereo not drawn): -16.6%; for `Fc1ccc2nc(C3CCCCN3Cc3nc(CC4CC4)no3)[nH]c2c1` (stereo not drawn): 0.821%. The same measure for `CC1CC1C(=O)OCC(=O)Nc1ccc2[nH]c(=O)[nH]c2c1` (stereo not drawn): 2.94%; for `C#Cc1ccc([C@H]2C=C(C(=O)N3CCOCC3)O[C@@H](OCC)[C@@H]2CCCO)cc1`: 6.65%.

As for `O=C(O)C1CCN(S(=O)(=O)c2ccc(Oc3ccccc3)cc2)CC1`, the “hERG current change (%, negative = inhibition) at 10uM” value is recorded as 17.8%. Next, `O=C(Nc1c(C(=O)N2CCN(c3ccccn3)CC2)oc2ccccc12)c1ccc([N+](=O)[O-])cc1`: -51%; `Cc1nc(SCC(=O)N2CC(=O)Nc3ccccc32)c2c(C)c(C)sc2n1`: -5.65%; `O=C(Oc1ccc2ccccc2c1)C1CCC1`: 17%. The same measure for `Cc1ccc(Nc2nnc(SCn3nnc4ccccc4c3=O)s2)cc1`: 2.83%.
